Results published in PubChem BioAssay (NCATS).
Results filed as inconclusive are left out. Calls of active or inactive are those of the source. Unless noted, calls follow the shape of the dose curve; as a rule, active = well fitted curve in the direction sought with a large enough effect; inconclusive = small, poorly fitted or top-dose-only effect, or another doubt; inactive = no such curve, though single readings can be large; an effect the other way counts as inactive or inconclusive.

How the values were obtained:
[1] = qHTS for Inhibitors of Plasmodium falciparum (DD2) proliferation (AID 504314); also: potency is read from the fitted curve at half-maximal effect;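 as to activity, negative = inhibition: parasite DNA measured by SYBR Green fluorescence after red cell lysis; plate controls were DMSO vehicle for no effect and artemisinin wells for full effect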
Outline: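 Normalization used 0.29 uM artemisinin as full inhibition and DMSO as baseline. Parasitized erythrocytes were exposed to compounds for 72 h (37C, 5% CO2), then lysed with saponin/Triton buffer containing SYBR Green I.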

[2] = qHTS for Inhibitors of Plasmodium falciparum (GB4) proliferation (AID 504315); also: nearly all actives have a fitted effect of over 50% in size; also: potency is read from the fitted curve at half-maximal effect;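 as to activity change, negative = inhibition: 0% = DMSO vehicle and -100% = 0.29 µM artemisinin control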
Outline: (§1)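 Parasite growth measured as SYBR Green DNA fluorescence (ex 485, em 535 nm) after overnight lysis following 72 h culture at 37 °C, 0.3% parasitemia, 2.5% hematocrit. Values normalized against DMSO and 0.29 uM artemisinin controls, with plate-stack correction.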

[3] = qHTS for Inhibitors of Plasmodium falciparum (7G8) proliferation (AID 504316); also: nearly all actives have a fitted effect of over 65% in size; also: potency is read from the fitted curve at half-maximal effect;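 as to activity change, negative = inhibition: series mostly up to about 6.7 µM; 0% = DMSO vehicle and -100% = 0.29 µM artemisinin full kill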
Outline: as §1

[4] = qHTS for Inhibitors of Plasmodium falciparum (CP250) proliferation (AID 504320);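 also: plate controls were DMSO vehicle for no effect and 0.29 µM artemisinin control for full effect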
Outline: as §1

[5] = target: Atrial natriuretic peptide receptor 1 (Homo sapiens) (UniProt P16066); assay: Natriuretic polypeptide receptor (hNpr1) antagonism - Pilot CMLD screen (AID 1347052; calls by dose curve;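 also: HEK293 cells with hNpr1 stimulated by hNppA peptide at 0.1 nM; cGMP level read as GloSensor luciferase luminescence after agonist stimulation; series mostly up to about 9.2 µM; % is scaled to controls: 0 for no effect and ±100 for the full control effect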)
Sequence of Atrial natriuretic peptide receptor 1 (Homo sapiens) (P16066 whole entry, looked up): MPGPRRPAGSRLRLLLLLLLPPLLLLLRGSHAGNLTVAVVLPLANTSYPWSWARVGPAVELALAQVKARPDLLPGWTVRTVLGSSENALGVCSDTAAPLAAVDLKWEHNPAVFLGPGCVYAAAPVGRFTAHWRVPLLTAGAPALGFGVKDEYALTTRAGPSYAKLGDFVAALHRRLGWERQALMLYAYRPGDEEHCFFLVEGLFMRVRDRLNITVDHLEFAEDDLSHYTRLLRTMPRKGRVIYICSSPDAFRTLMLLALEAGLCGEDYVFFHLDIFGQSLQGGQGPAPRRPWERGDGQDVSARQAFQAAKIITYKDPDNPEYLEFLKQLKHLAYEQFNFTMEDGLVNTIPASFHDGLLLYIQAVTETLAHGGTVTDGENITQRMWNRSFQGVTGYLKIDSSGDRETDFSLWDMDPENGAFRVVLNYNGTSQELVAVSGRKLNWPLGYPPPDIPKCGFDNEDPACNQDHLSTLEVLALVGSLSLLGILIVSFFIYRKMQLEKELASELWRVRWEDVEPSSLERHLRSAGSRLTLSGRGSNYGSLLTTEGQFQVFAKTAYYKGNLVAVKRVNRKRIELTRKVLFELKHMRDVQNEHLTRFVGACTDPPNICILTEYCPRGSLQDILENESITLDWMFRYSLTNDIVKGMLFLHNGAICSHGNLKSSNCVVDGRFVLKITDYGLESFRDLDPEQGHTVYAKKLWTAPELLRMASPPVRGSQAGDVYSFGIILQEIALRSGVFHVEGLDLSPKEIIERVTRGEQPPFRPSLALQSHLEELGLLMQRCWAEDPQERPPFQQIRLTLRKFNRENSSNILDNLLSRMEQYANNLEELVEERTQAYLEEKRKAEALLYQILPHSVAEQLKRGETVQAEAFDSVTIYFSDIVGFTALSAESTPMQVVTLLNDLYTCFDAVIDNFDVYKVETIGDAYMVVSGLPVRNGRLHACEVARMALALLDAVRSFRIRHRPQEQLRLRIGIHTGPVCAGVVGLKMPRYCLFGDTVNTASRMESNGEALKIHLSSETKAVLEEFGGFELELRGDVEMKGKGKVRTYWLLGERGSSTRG

[6] = qHTS for Inhibitors of Plasmodium falciparum (HB3) proliferation (AID 504318); also: nearly all actives have a fitted effect of over 60% in size; also: potency is read from the fitted curve at half-maximal effect;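 as to activity change, negative = inhibition: 0% = DMSO vehicle and -100% = artemisinin control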
Outline: as §1

[7] = target: Cytochrome P450 2C9 (Homo sapiens) (UniProt P11712); assay: qHTS Assay for Inhibitors and Substrates of Cytochrome P450 2C9 (AID 883); also: % is scaled to controls: 0 for no effect and ±100 for the full control effect; nearly all actives have a fitted effect of over 60% in size
Sequence of Cytochrome P450 2C9 (Homo sapiens) (P11712 whole entry, looked up): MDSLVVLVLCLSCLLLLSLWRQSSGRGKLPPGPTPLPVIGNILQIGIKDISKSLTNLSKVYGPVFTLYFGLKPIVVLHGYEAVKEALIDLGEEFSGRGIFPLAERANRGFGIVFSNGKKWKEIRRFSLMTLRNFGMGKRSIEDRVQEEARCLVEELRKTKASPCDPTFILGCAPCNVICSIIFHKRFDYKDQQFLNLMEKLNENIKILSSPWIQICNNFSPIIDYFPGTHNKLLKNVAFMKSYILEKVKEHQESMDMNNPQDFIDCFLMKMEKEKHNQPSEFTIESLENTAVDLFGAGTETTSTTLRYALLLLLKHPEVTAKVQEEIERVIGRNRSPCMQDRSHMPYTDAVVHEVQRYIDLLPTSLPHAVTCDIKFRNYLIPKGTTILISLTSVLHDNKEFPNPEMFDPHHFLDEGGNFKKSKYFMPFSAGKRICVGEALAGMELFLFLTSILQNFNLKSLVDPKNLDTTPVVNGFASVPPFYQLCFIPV
Outline: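 Signal: luciferase luminescence reporting luciferin produced by CYP2C9. Conditions: 10nM enzyme, Luciferin-H 100uM at KM, 25mM KPO4, 37C, 60 min NADPH-driven reaction. Reference: 57uM sulphaphenazole as 100% inhibition.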

[8] = target: Cytochrome P450 3A4 (Homo sapiens) (UniProt P08684); assay: qHTS Assay for Inhibitors and Substrates of Cytochrome P450 3A4 (AID 884); also: series mostly up to about 57 µM; % is scaled to controls: 0 for no effect and ±100 for the full control effect; nearly all actives have a fitted effect of over 50% in size
Sequence of Cytochrome P450 3A4 (Homo sapiens) (P08684 whole entry, looked up): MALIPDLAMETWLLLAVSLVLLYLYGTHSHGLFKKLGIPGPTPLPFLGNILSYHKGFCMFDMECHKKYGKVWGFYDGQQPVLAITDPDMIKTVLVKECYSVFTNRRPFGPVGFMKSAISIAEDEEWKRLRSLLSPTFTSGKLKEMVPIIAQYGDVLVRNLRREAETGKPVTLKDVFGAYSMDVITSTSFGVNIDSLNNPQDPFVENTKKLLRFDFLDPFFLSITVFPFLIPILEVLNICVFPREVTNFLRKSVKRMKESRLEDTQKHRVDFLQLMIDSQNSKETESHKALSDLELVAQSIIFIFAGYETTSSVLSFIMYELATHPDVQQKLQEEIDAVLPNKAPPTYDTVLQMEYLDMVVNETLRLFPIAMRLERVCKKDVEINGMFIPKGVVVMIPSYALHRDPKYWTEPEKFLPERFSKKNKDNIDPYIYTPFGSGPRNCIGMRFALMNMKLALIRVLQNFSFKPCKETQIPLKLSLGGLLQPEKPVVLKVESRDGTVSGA
Outline: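 Luminescent readout of luciferin produced by CYP3A4 (20 nM) dealkylation of Luciferin-PPXE, 25 uM (its KM). NADPH-driven reaction ran 60 min at RT after 10 min compound preincubation; data scaled to 57 uM ketoconazole as 100% inhibition.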

[9] = target: Cytochrome P450 2D6 (Homo sapiens) (UniProt P10635); assay: qHTS Assay for Inhibitors and Substrates of Cytochrome P450 2D6 (AID 891);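 also: luciferin methyl ether substrate demethylated by CYP2D6 with NADPH regeneration; % is scaled to controls: 0 for no effect and ±100 for the full control effect; nearly all actives have a fitted effect of over 60% in size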
Sequence of Cytochrome P450 2D6 (Homo sapiens) (P10635 whole entry, looked up): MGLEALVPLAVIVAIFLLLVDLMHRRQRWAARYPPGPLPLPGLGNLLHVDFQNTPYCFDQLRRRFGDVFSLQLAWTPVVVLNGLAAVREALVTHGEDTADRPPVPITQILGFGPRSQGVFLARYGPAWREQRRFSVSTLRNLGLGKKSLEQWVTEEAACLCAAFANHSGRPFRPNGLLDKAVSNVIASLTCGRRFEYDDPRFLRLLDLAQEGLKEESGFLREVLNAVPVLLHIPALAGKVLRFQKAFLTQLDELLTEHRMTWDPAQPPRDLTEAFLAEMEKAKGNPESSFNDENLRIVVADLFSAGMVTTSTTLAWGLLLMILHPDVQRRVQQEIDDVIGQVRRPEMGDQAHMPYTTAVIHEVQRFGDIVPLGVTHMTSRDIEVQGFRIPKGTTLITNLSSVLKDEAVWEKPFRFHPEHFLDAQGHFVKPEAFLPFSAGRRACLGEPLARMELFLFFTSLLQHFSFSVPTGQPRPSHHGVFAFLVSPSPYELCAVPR
Outline: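 Luminescent read-out of luciferin formed by 5 nM human CYP2D6 demethylating 30 uM Luciferin-ME EGE (Km level) over 60 min at room temperature after NADPH regeneration addition. Data normalized to full inhibition by 1.43 uM quinidine.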

[10] = target: Cytochrome P450 2C19 (Homo sapiens) (UniProt P33261); assay: qHTS Assay for Inhibitors and Substrates of Cytochrome P450 2C19 (AID 899); also: % is scaled to controls: 0 for no effect and ±100 for the full control effect; nearly all actives have a fitted effect of over 60% in size
Sequence of Cytochrome P450 2C19 (Homo sapiens) (P33261 whole entry, looked up): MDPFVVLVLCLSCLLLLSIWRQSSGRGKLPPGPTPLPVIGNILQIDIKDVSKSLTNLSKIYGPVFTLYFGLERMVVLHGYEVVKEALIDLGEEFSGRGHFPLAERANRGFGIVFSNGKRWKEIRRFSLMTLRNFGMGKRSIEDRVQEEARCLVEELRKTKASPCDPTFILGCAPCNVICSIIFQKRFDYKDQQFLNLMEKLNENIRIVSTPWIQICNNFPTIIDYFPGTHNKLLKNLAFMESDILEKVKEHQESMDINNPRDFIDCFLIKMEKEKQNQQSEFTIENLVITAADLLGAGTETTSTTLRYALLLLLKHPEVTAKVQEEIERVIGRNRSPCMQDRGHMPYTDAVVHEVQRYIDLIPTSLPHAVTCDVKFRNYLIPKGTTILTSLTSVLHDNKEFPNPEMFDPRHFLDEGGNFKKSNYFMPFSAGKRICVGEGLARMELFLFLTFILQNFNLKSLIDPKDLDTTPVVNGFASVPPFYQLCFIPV
Outline: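 Signal comes from luciferase acting on luciferin released by CYP2C19-mediated hydroxylation of Luciferin-H EGE, 10uM (KM). Assay mix: 5nM enzyme, 50mM KPO4; 60 min at 37C with NADPH regeneration. Data normalized against 57uM ketoconazole.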

COC(=O)C1=C(C)N(Cc2ccccc2)C(=S)NC1CCc1ccccc1 (stereo unspecified)
inactive: Potency [1] | Potency [2] | Potency [3] | Potency [4] | Potency [5]

Cc1cc(O)cc(O)c1C(=O)OC1(C)C(=O)C=C2C=C(C=CCO)OC=C2C1=O (stereo unspecified)
inactive: Potency [1] | Potency [2] | Potency [6] | Potency [4] | Potency [5]

Cc1c(O)c(=O)c2ccccc2n1C
inactive: activity change, negative = inhibition [7] 25.8% [at 11.4 µM] | activity change, negative = inhibition [8] 0.317% [at 11.4 µM] | activity change, negative = inhibition [9] 2.15% [at 11.4 µM] | activity, negative = inhibition [10] 73.4% [at 11.4 µM] | Potency [1] | Potency [2] | Potency [3] | Potency [4] | Potency [5]

C=CCN1C(=O)[C@@]2(CC(C)=C[C@@H](COc3ccccc3)O2)c2ccccc21
inactive: Potency [1] | Potency [2] | Potency [6] | Potency [4] | Potency [5]

COc1ccc(C=CNC(=O)Cc2ccc(OC)c(OC)c2)cc1
inactive: Potency [1] | Potency [2] | Potency [6] | Potency [5]

CCOC(=O)NN=C1C[C@@H](O)[C@@H](O)[C@@H]2[C@H]3C(=O)N(C[C@@H]4CCCO4)C(=O)[C@@H]3CC[C@H]12
inactive: Potency [1] | Potency [2] | Potency [6] | Potency [5]

COC(=O)N[C@H](CC(C)=O)c1ccc(F)cc1
inactive: Potency [1] | Potency [2] | Potency [3] | Potency [4] | Potency [5]

C=CCOC(=O)NC(c1ccc(F)c(F)c1)S(=O)(=O)c1ccc(Cl)cc1 (stereo unspecified)
inactive: Potency [1] | Potency [2] | Potency [6] | Potency [5]

CC1(OC(=O)C2CCCC2)C(=O)C=C2C=C(c3ccsc3)N(Cc3ccc4c(c3)OCO4)C=C2C1=O (stereo unspecified)
inactive: activity, negative = inhibition [1] -6.6% [at 1.12 µM] | Potency [2] | Potency [3] | Potency [4] | Potency [5]

O=C(C=Cc1ccccc1)c1ccccc1O
inactive: Potency [1] | Potency [2] | Potency [3] | Potency [4] | Potency [5]

CCN1C(=NCCc2ccccn2)NC(c2cccc(C(F)(F)F)c2)C(C(=O)OC)=C1C (stereo unspecified)
active: Potency [1] 533 nM | Potency [2] 301 nM
inactive: Potency [6] | Potency [5]

COCCN1C(=O)CC[C@@]23C1=NC(C(=O)OC)=C(C(=O)OC)[C@@H]2N(CC=C(C)C)c1ccccc13
inactive: Potency [1] | Potency [2] | Potency [6] | Potency [5]

CCCCc1cc2c(cn1)=C(OC(=O)CCC(=O)OC)C(C)(OC(=O)CC)C(=O)C=2 (stereo unspecified)
inactive: activity, negative = inhibition [1] -0.996% [at 1.12 µM] | Potency [4] | Potency [5]
active: Potency [2] 1690 nM | Potency [3] 1690 nM

CC(CCN1CCCc2nc(C)c(C)cc21)=NO[C@@H](C)c1cc(-c2c(C)cc(C)cc2C)no1
inactive: Potency [1] | Potency [2] | Potency [6] | Potency [5]

COc1cc2c(cc1OC)[C@@H]1O[C@](CCCCN3C(=O)c4ccccc4C3=O)(C2)Oc2c1c(=O)oc1ccccc21
inactive: Potency [5]
active: Potency [1] 1500 nM | Potency [2] 1690 nM | Potency [6] 2390 nM

C=C(C(C)=O)C(O)c1ccc(C(F)(F)F)cc1 (stereo unspecified)
inactive: Potency [1] | Potency [2] | Potency [6] | Potency [4] | Potency [5]

C[C@@H]1C(c2ccccc2)=Cc2[nH]c(=O)[nH]c2C[C@@H]1C(=O)N1CCCC1
inactive: Potency [1] | Potency [2] | Potency [3] | Potency [4] | Potency [5]

C[C@H]1Cc2c(COc3ccccc3)nc3c(c2CO1)CN(C(=O)C1CC1)CC3
inactive: Potency [1] | Potency [2] | Potency [3] | Potency [4] | Potency [5]

COCCN1C(=O)CC[C@@]23C1=NC(C(=O)OC)=C(C(=O)OC)[C@@H]2N(Cc1ccccc1)c1ccccc13
inactive: Potency [1] | Potency [2] | Potency [3] | Potency [4] | Potency [5]

CC1=CC[C@@H](C)O[C@@]2(C1)C(=O)Nc1cccc(Br)c12
inactive: Potency [1] | Potency [2] | Potency [3] | Potency [4] | Potency [5]

CC(C)=CCCC(C)=CCON=C1C[C@@H](O)[C@@H](O)[C@@H]2[C@H]3C(=O)N(Cc4ccc5c(c4)OCO5)C(=O)[C@@H]3CC[C@@H]12
inactive: Potency [1] | Potency [2] | Potency [3] | Potency [4] | Potency [5]

C=C(C#Cc1ccc(OC)cc1)CCN1C=C(C(=O)OCC)C(c2ccccc2)NC1=O (stereo unspecified)
inactive: Potency [1] | Potency [2] | Potency [6] | Potency [5]

COC(=O)NC(c1ccccc1)c1c[nH]c2ccccc12 (stereo unspecified)
inactive: Potency [1] | Potency [2] | Potency [3] | Potency [4] | Potency [5]

C#CCCOC(=O)N1C2=NC(C(=O)OC)=C(C(=O)OC)[C@@H]3N(C)c4ccccc4[C@]23C[C@H]1C(=O)OC
inactive: Potency [1] | Potency [2] | Potency [3] | Potency [4] | Potency [5]

COC(=O)CC=C[C@@H](C)[C@@H](C=NOC[C@@H](C)[C@H](OCc1ccccc1)C(C)C)NS(=O)(=O)c1ccc(C)cc1
inactive: Potency [1] | Potency [2] | Potency [6] | Potency [4] | Potency [5]

C[C@H]1CC[C@H]2C(=O)N[C@H](Cc3ccccc3)C(=O)N2[C@H]1c1ccccc1
inactive: Potency [1] | Potency [2] | Potency [6] | Potency [4] | Potency [5]

COc1cc2c(cc1OC)[C@@H]1O[C@](CCCCN3C(=O)c4ccccc4C3=O)(C2)OC2=C1C(=O)c1ccccc1C2=O
inactive: Potency [4] | Potency [5]
active: Potency [1] 1340 nM | Potency [2] 1510 nM | Potency [6] 1510 nM
